Results reported in PubChem BioAssay (NCI).
Compounds without any hit were thinned out: in the full panel of roughly 83,000, 20% have a hit.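 Each cell line was grown in a 96-well plate and treated with one concentration of compound for 48 hours. Values below 10 were considered active.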 Activity calls are given as the source filed them.

Experiments:
Test in all cases: NCI-60 one-dose screen, 48 h (100 = growth as untreated, 0 = no growth, -100 = all killed)
Settings in all cases: 10 µM unless noted
[1] = test system: T-47D breast
[2] = test system: BT-549 breast
[3] = test system: MDA-MB-435 melanoma
[4] = test system: SW-620 colon
[5] = test system: MCF7 breast
[6] = test system: HCT-116 colon
[7] = test system: HCC-2998 colon
[8] = test system: KM12 colon

Measured: growth

COc1ccc(NC(=O)c2c(Nc3ccc(OC)cc3OC)n[nH]c2N)c(OC)c1
inactive: [1] 83% | [2] 93.7% | [3] 95.2% | [4] 102% | [5] 76.4% | [6] 90.1% | [7] 107% | [8] 102%

Cc1cc(C2=NNC(=O)Cc3cc4c(cc32)OCCO4)cc(C)c1N
inactive: [1] 46.1% | [2] 30.7% | [4] 26.5% | [5] 16.7% | [6] 20.4% | [7] 48.8% | [8] 24%
active: [3] -12.6%

COc1cccc(/C=C2\Oc3cc(OCCCN4CCCC4)ccc3C2=O)c1
inactive: [1] 88.1% | [2] 92.6% | [3] 99.2% | [4] 92.2% | [5] 51.2% | [6] 21.1% | [7] 85.5% | [8] 83.8%

CCCCCCCCCCCCNC(=O)[C@H]1CSC(c2ccsc2)N1 (some centres undefined)
active: [1] -41.2% | [2] -67.6% | [3] -98.1% | [4] -75.9% | [5] -67.5% | [6] -48.3% | [8] -92.7%
inactive: [7] 11%

CN(C)c1cccc2c(S(=O)(=O)/N=C(\N)Nc3nc4ccccc4s3)cccc12
active: [3] -11.5%
inactive: [1] 39.6% | [2] 47.5% | [4] 31% | [5] 29.6% | [6] 42.4% | [7] 70.4% | [8] 35.7%

COc1cc(-c2nn(-c3cccc(NC(=O)Nc4ccc(Cl)c(C(F)(F)F)c4)c3)cc2-c2ccncc2)ccc1Cl
inactive: [4] 15.4%
active: [1] 0.618% | [2] 7.16% | [3] -52.3% | [5] 0.143% | [6] 5.3% | [7] 8.88% | [8] 2.88%

COc1cc(C2C3=C(COC3=O)Nc3cc4c(cc32)CCC4)cc2c1OCO2 (centres undefined)
active: [3] -12.3% | [6] 5.73% | [7] 8.29% | [8] 3%
inactive: [1] 64% | [2] 23.8% | [4] 25.4% | [5] 19.1%

CN(C)CCN1C(=O)c2ccc3c4c(ccc(c24)C1=O)C(=O)N(CCN=C=S)C3=O
active: [1] -54.5% | [2] -87.5% | [3] -90.9% | [4] -68.1% | [5] -67.7% | [6] -71.9% | [7] -87.4% | [8] -93%

COc1ccc(-c2ccc(-c3ccc(C(=N)N)s3)s2)cc1Cl
inactive: [2] 94.9%
active: [1] 6.3% | [3] -81.4% | [4] -78.7% | [5] -66.2% | [6] -95.8% | [7] 9.04% | [8] -86.1%

O=C(NS(=O)(=O)c1ccccc1)n1cc(-c2ccncc2)c(-c2ccc(Cl)c(O)c2)n1
inactive: [1] 107% | [2] 104% | [3] 67.9% | [4] 136% | [5] 109% | [6] 89.1% | [7] 127% | [8] 99.6%

COc1cccc(-c2nc3sccn3c2-c2ccnc(NCCCNS(=O)(=O)c3ccc(F)cc3)c2)c1
active: [1] -3.13%
inactive: [2] 13% | [3] 19.1% | [4] 41.7% | [5] 31.8% | [6] 25.5% | [7] 61.5% | [8] 21%

COc1ccc(-c2c(N)n[nH]c2-c2cc3c(c(OC)c2OC)OCO3)cc1
inactive: [1] 106% | [2] 101% | [3] 106% | [4] 101% | [5] 101% | [6] 94.1% | [7] 106% | [8] 99.9%

COc1cc(-c2nn(-c3cccc(NC(=O)Nc4ccc(Cl)c(Cl)c4)c3)cc2-c2ccncc2)ccc1Cl
inactive: [4] 13.4%
active: [1] 2.98% | [2] 6.23% | [3] -45.8% | [5] 1.73% | [6] 8.67% | [7] 2.84% | [8] 1.3%

O=S1(=O)CCC(N(/N=C/c2ccco2)c2ccccc2)C1 (centres undefined)
inactive: [1] 103% | [2] 101% | [3] 107% | [4] 95.4% | [5] 96.4% | [6] 97.4% | [7] 97.6% | [8] 103%

CCC(=O)OC1=CN2C(=NC(c3ccc(N)cc3)=CC2c2cc(OC)c(OC)c(OC)c2)S1 (centres undefined)
inactive: [1] 58.2% | [2] 26.8% | [3] 23.1% | [4] 28.3% | [5] 16.7% | [6] 17.9% | [7] 89% | [8] 47.4%

Brc1cccc(-c2cc(-c3ccc4c(c3)OCCCO4)[nH]n2)c1
active: [3] -7% [25 µM]
inactive: [1] 29.2% [25 µM] | [2] 72.8% [25 µM] | [4] 31.8% [25 µM] | [5] 23.2% [25 µM] | [6] 51.4% [25 µM] | [7] 75.6% [25 µM] | [8] 20% [25 µM]

COc1ccc(/C=C(\C#N)c2cc(OC)c3c(c2)OCO3)cc1
active: [3] -17.6% | [6] 6.05% | [8] 5.15%
inactive: [1] 62.3% | [2] 30.9% | [4] 24.4% | [5] 17.4% | [7] 15.7%

CC(C)(C)OC(=O)NC(CSCc1ccccc1)C(=O)ON1C(=O)CCC1=O (centres undefined)
inactive: [1] 93.9% | [2] 117% | [3] 109% | [4] 105% | [5] 98.4% | [6] 92.5% | [7] 101% | [8] 109%

COc1cccc(/C=C/C(=O)Nc2cc(OC)c3c(c2)OCO3)c1
inactive: [1] 94.7% | [2] 108% | [3] 78.9% | [4] 107% | [5] 102% | [6] 100% | [7] 97% | [8] 89.1%

Nc1cccc(-c2nc3sccn3c2-c2ccnc(NCCCNS(=O)(=O)c3cccc4ccccc34)n2)c1
active: [1] -2.4% | [2] 7.66%
inactive: [3] 23.2% | [4] 68.2% | [5] 25.2% | [6] 36.1% | [7] 60.7% | [8] 23.6%

CC1=NC2=CC=CC3=NC(C(Cl)(Cl)Cl)=NC(=N1)N23
inactive: [1] 61.4% | [2] 45.9% | [3] 77.9% | [4] 78.4% | [5] 62.7% | [6] 68.3% | [7] 57.5% | [8] 85.5%

CCCCCc1cc[n+](CC(=O)c2ccc([N+](=O)[O-])cc2)cc1
inactive: [1] 56.7% | [2] 77% | [3] 68.2% | [4] 49% | [5] 43% | [6] 21.2% | [7] 58.1% | [8] 50%

Cc1cc(C)n(-c2nnc3n2N=C(c2ccc(-c4ccccc4)cc2)CS3)n1
inactive: [1] 48.7% | [2] 48.7% | [4] 36.7% | [5] 28% | [6] 41.8% | [7] 76.8% | [8] 53%
active: [3] -7.2%

COc1cc(/C(C#N)=C/c2ccc3c(c2OC)OCO3)cc2c1OCO2
active: [3] -39.4%
inactive: [1] 52.7% | [2] 71.7% | [4] 19.8% | [5] 21.4% | [6] 16.7% | [7] 12.8% | [8] 17.4%

COc1cc(C2C3=C(COC3=O)Nc3cc4c(cc32)OCO4)cc2c1OCO2 (centres undefined)
active: [3] -20.4% | [6] 6.83% | [7] 8.39% | [8] 1.28%
inactive: [1] 51.9% | [2] 25.4% | [4] 17.1% | [5] 13.9%

COc1ccc(-c2nc(SCCC(C)C)nc(Nc3ccc(F)c(Cl)c3)c2C#N)cc1
inactive: [1] 72.4% | [2] 97.1% | [3] 79.1% | [4] 54.8% | [5] 69.1% | [6] 68.3% | [7] 102% | [8] 102%

CC(O)CN1CCCCC1 (centres undefined)
inactive: [1] 137% | [2] 101% | [3] 105% | [4] 102% | [5] 103% | [6] 110% | [7] 115% | [8] 106%

O=C(Oc1ccccc1[N+](=O)[O-])C1CCCN1C(=O)OCc1ccccc1 (centres undefined)
inactive: [1] 110% | [2] 89.6% | [3] 104% | [4] 105% | [5] 95.6% | [6] 87% | [7] 101% | [8] 107%
